Experimental data: PubChem BioAssay (NCI)
Compounds without any hit were thinned out: in the full panel of roughly 83,000, 20% have a hit.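 Values shown are percent growth following 48 h exposure of cells in 96-well plates to a single concentration of compound; below 10 was considered active.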 Calls of active or inactive are those of the source.

Experiments:
Assay in all cases: NCI-60 one-dose screen, 48 h (100 = growth as untreated, 0 = no growth, -100 = all killed)
Conditions in all cases: 10 µM unless noted
HCT-15 colon = test system: HCT-15 colon
HT29 colon = test system: HT29 colon
SNB-75 CNS = test system: SNB-75 CNS
SNB-19 CNS = test system: SNB-19 CNS
U251 CNS = test system: U251 CNS
PC-3 prostate = test system: PC-3 prostate
SK-MEL-5 melanoma = test system: SK-MEL-5 melanoma
UACC-62 melanoma = test system: UACC-62 melanoma
LOX IMVI melanoma = test system: LOX IMVI melanoma
SK-MEL-28 melanoma = test system: SK-MEL-28 melanoma
SK-MEL-2 melanoma = test system: SK-MEL-2 melanoma
EKVX NSCLC = test system: EKVX NSCLC
SN12C renal = test system: SN12C renal
UO-31 renal = test system: UO-31 renal
TK-10 renal = test system: TK-10 renal
ACHN renal = test system: ACHN renal
CAKI-1 renal = test system: CAKI-1 renal
A498 renal = test system: A498 renal
CCRF-CEM leukemia = test system: CCRF-CEM leukemia
MOLT-4 leukemia = test system: MOLT-4 leukemia

Measured: growth

CCOc1ccc2sc(NS(=O)(=O)c3ccc(N)cc3)nc2c1
inactive: HCT-15 colon 107% | HT29 colon 109% | SNB-75 CNS 98.2% | SNB-19 CNS 103% | U251 CNS 99.5% | PC-3 prostate 119% | SK-MEL-5 melanoma 106% | UACC-62 melanoma 93% | LOX IMVI melanoma 105% | SK-MEL-28 melanoma 117% | SK-MEL-2 melanoma 109% | EKVX NSCLC 103% | SN12C renal 98.2% | UO-31 renal 91.2% | TK-10 renal 124% | ACHN renal 108% | CAKI-1 renal 89.4% | A498 renal 115% | CCRF-CEM leukemia 99.1% | MOLT-4 leukemia 104%

Cc1ccc(S(=O)(=O)N/N=C2\CC3CCC2(C)C3(C)C)cc1 (stereo not given)
inactive: HCT-15 colon 99.7% | HT29 colon 108% | SNB-75 CNS 81.8% | SNB-19 CNS 98.1% | U251 CNS 96.1% | PC-3 prostate 86.2% | SK-MEL-5 melanoma 101% | UACC-62 melanoma 77.2% | LOX IMVI melanoma 92.3% | SK-MEL-28 melanoma 102% | SK-MEL-2 melanoma 76.8% | EKVX NSCLC 105% | SN12C renal 93.5% | UO-31 renal 86.4% | TK-10 renal 137% | ACHN renal 102% | CAKI-1 renal 78.5% | A498 renal 105% | CCRF-CEM leukemia 112% | MOLT-4 leukemia 111%

Oc1ccc(N=Nc2nccs2)c(O)c1
inactive: HCT-15 colon 28.6% | HT29 colon 51.5% | SNB-75 CNS 92.7% | SNB-19 CNS 90.8% | U251 CNS 41.1% | PC-3 prostate 55.2% | SK-MEL-5 melanoma 87.9% | UACC-62 melanoma 44.3% | LOX IMVI melanoma 40% | SK-MEL-28 melanoma 118% | SK-MEL-2 melanoma 97.7% | EKVX NSCLC 41.4% | SN12C renal 73.7% | UO-31 renal 39.2% | TK-10 renal 60.3% | ACHN renal 30.3% | CAKI-1 renal 25.9% | A498 renal 225% | CCRF-CEM leukemia 19.5% | MOLT-4 leukemia 11.8%

COc1ccc2nc3cc(Cl)ccc3c(Nc3ccc(O)cc3)c2c1
inactive: HCT-15 colon 52.9% | HT29 colon 57.9% | SNB-75 CNS 89.6% | SNB-19 CNS 81.9% | U251 CNS 70.5% | PC-3 prostate 89.2% | SK-MEL-5 melanoma 88.6% | UACC-62 melanoma 80.4% | LOX IMVI melanoma 43.5% | SK-MEL-28 melanoma 107% | SK-MEL-2 melanoma 110% | EKVX NSCLC 94.5% | SN12C renal 67.2% | UO-31 renal 62.1% | TK-10 renal 88% | ACHN renal 66.6% | CAKI-1 renal 71.5% | A498 renal 57.2% | CCRF-CEM leukemia 23.9%
active: MOLT-4 leukemia 9.49%

C1=C[C@H]2O[C@@H]1c1ccc3[nH]ccc3c12
inactive: HCT-15 colon 78.8% | HT29 colon 87.7% | SNB-75 CNS 83.4% | SNB-19 CNS 96.8% | U251 CNS 103% | PC-3 prostate 98% | SK-MEL-5 melanoma 90.4% | UACC-62 melanoma 78.8% | LOX IMVI melanoma 100% | SK-MEL-28 melanoma 94% | SK-MEL-2 melanoma 95.7% | EKVX NSCLC 105% | SN12C renal 102% | UO-31 renal 98.3% | TK-10 renal 105% | ACHN renal 107% | CAKI-1 renal 89.6% | A498 renal 98.6% | CCRF-CEM leukemia 90.7% | MOLT-4 leukemia 56%

O=C1Cc2c(sc3c(F)cccc23)C(c2ccccc2[N+](=O)[O-])N1 (stereo not given)
inactive: HCT-15 colon 110% | HT29 colon 112% | SNB-75 CNS 90% | SNB-19 CNS 100% | U251 CNS 85.2% | PC-3 prostate 100% | SK-MEL-5 melanoma 97.3% | UACC-62 melanoma 87.2% | LOX IMVI melanoma 97.7% | SK-MEL-28 melanoma 120% | SK-MEL-2 melanoma 126% | EKVX NSCLC 85.2% | SN12C renal 99.1% | UO-31 renal 69.6% | TK-10 renal 142% | ACHN renal 101% | CAKI-1 renal 75.1% | A498 renal 115% | CCRF-CEM leukemia 110% | MOLT-4 leukemia 106%

COC(=O)c1c(C)[nH]c(/C=C2\N=C(c3ccc[nH]3)C=C2OC)c1C
inactive: SNB-19 CNS 30.5% | SN12C renal 16.9% | CCRF-CEM leukemia 15.2%
active: HCT-15 colon 0.837% | HT29 colon -13.8% | SNB-75 CNS -23.3% | U251 CNS -27.9% | PC-3 prostate 9.06% | SK-MEL-5 melanoma -99.7% | UACC-62 melanoma -62.8% | LOX IMVI melanoma -56.8% | SK-MEL-28 melanoma -27.8% | SK-MEL-2 melanoma -72.8% | EKVX NSCLC -31.8% | UO-31 renal -72.6% | TK-10 renal 0.549% | ACHN renal -69.1% | CAKI-1 renal -25% | A498 renal 0.235% | MOLT-4 leukemia 1.37%

C=C(C)[C@@H]1CC[C@]2(C(=O)O)CC[C@]3(C)[C@H](CC[C@@H]4[C@@]5(C)C/C(=C/c6ccco6)C(=O)C(C)(C)[C@@H]5CC[C@]43C)[C@@H]12
active: HCT-15 colon -65.6% [100 µM] | HT29 colon -56.2% [100 µM] | SNB-75 CNS -70.3% [100 µM] | SNB-19 CNS -51.5% [100 µM] | U251 CNS -58.6% [100 µM] | PC-3 prostate -49.3% [100 µM] | SK-MEL-5 melanoma -73.5% [100 µM] | UACC-62 melanoma -97.6% [100 µM] | LOX IMVI melanoma -60.6% [100 µM] | SK-MEL-28 melanoma -64.7% [100 µM] | SK-MEL-2 melanoma -76% [100 µM] | EKVX NSCLC -63% [100 µM] | SN12C renal -70.6% [100 µM] | UO-31 renal -95.4% [100 µM] | TK-10 renal -58.5% [100 µM] | ACHN renal -89.8% [100 µM] | CAKI-1 renal -69.6% [100 µM] | A498 renal -58.5% [100 µM] | CCRF-CEM leukemia 3.44% [100 µM] | MOLT-4 leukemia -8.01% [100 µM]
